# Measurements published in the supplement of paper PMC6763611.
# System: Plasmodium falciparum NF54
# Experiment: growth inhibition relative to untreated control; higher = more inhibition
# Details: 72 h
# Procedure, shortened: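 In dark 96-well half-area plates, each well held 100 μL of P. falciparum NF54 ring-stage culture at 1% parasitemia and 1% hematocrit. The cultures received a single test-compound dose of 5 μM or 1 μM and were kept at 37 °C for 72 h, in minimal RPMI either plain or enriched with folate (2.2 μM), pABA (7.3 μM), pHBA (7.3 μM), tyrosine (111 μM), phenylalanine (90 μM) and tryptophan. SYBR Green staining gave growth inhibition, expressed against untreated wells, with uninfected erythrocytes serving as the background.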
# [1] = 1 µM, MM + chorismate end-products (CM screening medium)
# [2] = 5 µM, MM + chorismate end-products (CM screening medium)
structure (smiles),measurement,setting,value
CCOC(=O)c1noc(N)c1-c1ccccc1,growth inhibition,[1],59.8%
same,growth inhibition,"1 µM, minimal medium (MM)",12.2%
same,growth inhibition,[2],44.4%
same,growth inhibition,"5 µM, minimal medium (MM)",0.705%
CC1CCCN(C(=O)C(C)Nc2cc(Cl)ccc2N2CCOCC2)C1 (configuration not stated),growth inhibition,[1],90.5%
same,growth inhibition,"1 µM, minimal medium (MM)",94.3%
same,growth inhibition,[2],91%
same,growth inhibition,"5 µM, minimal medium (MM)",94.9%
COc1ccc(-c2nn(C(C)C)c3ncnc(N)c23)cc1OC,growth inhibition,[1],86.7%
same,growth inhibition,"1 µM, minimal medium (MM)",81.7%
same,growth inhibition,[2],97.3%
same,growth inhibition,"5 µM, minimal medium (MM)",90.9%
O=C(c1ccc(F)cc1)N(CCNc1ccccc1)c1ccccc1,growth inhibition,[1],< 0%
same,growth inhibition,"1 µM, minimal medium (MM)",< 0%
same,growth inhibition,[2],58.9%
same,growth inhibition,"5 µM, minimal medium (MM)",4.16%
CCN(CC)S(=O)(=O)c1ccc(Cl)c(C(=O)Nc2ccc3nc(C)sc3c2)c1,growth inhibition,[1],98.3%
same,growth inhibition,"1 µM, minimal medium (MM)",96.2%
same,growth inhibition,[2],91.3%
same,growth inhibition,"5 µM, minimal medium (MM)",94.1%
O=[N+]([O-])c1cn2c(n1)OC[C@@H](OCc1ccc(OC(F)(F)F)cc1)C2,growth inhibition,[1],36.9%
same,growth inhibition,"1 µM, minimal medium (MM)",2.72%
same,growth inhibition,[2],< 0%
same,growth inhibition,"5 µM, minimal medium (MM)",< 0%
COc1ccc(-c2cc(NC(=O)c3ccc(F)cc3Cl)ccc2OC)cc1,growth inhibition,[1],8.71%
same,growth inhibition,"1 µM, minimal medium (MM)",13.2%
same,growth inhibition,[2],< 0%
same,growth inhibition,"5 µM, minimal medium (MM)",< 0%
N=C(N)c1ccc(OCCCCCOc2ccc(C(=N)N)cc2)cc1,growth inhibition,[1],98.6%
same,growth inhibition,"1 µM, minimal medium (MM)",96.8%
same,growth inhibition,[2],99.4%
same,growth inhibition,"5 µM, minimal medium (MM)",94%
O=C(NC1=NCCS1)c1sc2cc(F)ccc2c1Cl,growth inhibition,[1],25.1%
same,growth inhibition,"1 µM, minimal medium (MM)",4.51%
same,growth inhibition,[2],< 0%
same,growth inhibition,"5 µM, minimal medium (MM)",< 0%
CCN(CC)S(=O)(=O)c1ccc(C(=O)Nc2cc(C)nn2-c2nc(C)c(C)c(=O)[nH]2)cc1,growth inhibition,[1],19.9%
same,growth inhibition,"1 µM, minimal medium (MM)",10.2%
same,growth inhibition,[2],78.9%
same,growth inhibition,"5 µM, minimal medium (MM)",55.2%
CC(C)(CN)c1nc(-c2ccc(Cl)c(O)c2)c(-c2ccnc(N)n2)[nH]1,growth inhibition,[1],78.9%
same,growth inhibition,"1 µM, minimal medium (MM)",70.8%
same,growth inhibition,[2],30.1%
same,growth inhibition,"5 µM, minimal medium (MM)",6.08%
COc1cc(C(F)(F)F)nc2ccc(C)c(N)c12,growth inhibition,[1],< 0%
same,growth inhibition,"1 µM, minimal medium (MM)",30.2%
same,growth inhibition,[2],< 0%
same,growth inhibition,"5 µM, minimal medium (MM)",< 0%
Cn1c(=O)c2c(S(C)(=O)=O)snc2n(C)c1=O,growth inhibition,[1],23.6%
same,growth inhibition,"1 µM, minimal medium (MM)",5.49%
same,growth inhibition,[2],37.3%
same,growth inhibition,"5 µM, minimal medium (MM)",23.5%
COc1cc(C2=NCCN2)ccc1-n1cc(-c2cccc(C3=NCCN3)c2)nn1,growth inhibition,[1],51.9%
same,growth inhibition,"1 µM, minimal medium (MM)",55%
same,growth inhibition,[2],66.5%
same,growth inhibition,"5 µM, minimal medium (MM)",19.2%
CC(C)(C)c1cc(C(=O)N2CCN(c3nccnc3C#N)CC2)n(Cc2ccccc2)n1,growth inhibition,[1],73.4%
same,growth inhibition,"1 µM, minimal medium (MM)",> 100%
same,growth inhibition,[2],92.9%
same,growth inhibition,"5 µM, minimal medium (MM)",92%
CCOc1ccc(OCC(=O)Nc2cc(C)cc(C)c2)cc1,growth inhibition,[1],24.6%
same,growth inhibition,"1 µM, minimal medium (MM)",< 0%
same,growth inhibition,[2],32.1%
same,growth inhibition,"5 µM, minimal medium (MM)",< 0%
O=C(C(Cc1c[nH]c2ccccc12)NS(=O)(=O)c1ccc(Cl)cc1)N1CCCCC1 (configuration not stated),growth inhibition,[1],58%
same,growth inhibition,"1 µM, minimal medium (MM)",56.9%
same,growth inhibition,[2],96.8%
same,growth inhibition,"5 µM, minimal medium (MM)",88.7%
CCc1nc2ccc(Cl)cn2c1C(=O)NCc1ccc(N2CCC(c3ccc(OC(F)(F)F)cc3)CC2)cc1,growth inhibition,[1],< 0%
same,growth inhibition,"1 µM, minimal medium (MM)",< 0%
same,growth inhibition,[2],91%
same,growth inhibition,"5 µM, minimal medium (MM)",71.4%
CS(=O)(=O)Cc1nc2ccccc2oc1=O,growth inhibition,[1],< 0%
same,growth inhibition,"1 µM, minimal medium (MM)",< 0%
same,growth inhibition,[2],< 0%
same,growth inhibition,"5 µM, minimal medium (MM)",< 0%
O=C(c1ccco1)N(CCCn1ccnc1)c1nc2c(Cl)cccc2s1,growth inhibition,[1],13.2%
same,growth inhibition,"1 µM, minimal medium (MM)",22.3%
same,growth inhibition,[2],> 100%
same,growth inhibition,"5 µM, minimal medium (MM)",92.8%
O=C(NC1CCCCC1)N1CCN(Cc2ccc3c(c2)OCO3)CC1,growth inhibition,[1],< 0%
same,growth inhibition,"1 µM, minimal medium (MM)",< 0%
same,growth inhibition,[2],< 0%
same,growth inhibition,"5 µM, minimal medium (MM)",< 0%
COc1cc(OC)cc(C(=O)NCC2Cc3cc(Cl)cc(-c4ccncc4)c3O2)c1 (configuration not stated),growth inhibition,[1],91.9%
same,growth inhibition,"1 µM, minimal medium (MM)",> 100%
same,growth inhibition,[2],93%
same,growth inhibition,"5 µM, minimal medium (MM)",91.9%
O=C(C1CCN(c2nnnn2-c2ccccc2)CC1)N1CCc2ccccc2C1,growth inhibition,[1],43.4%
same,growth inhibition,"1 µM, minimal medium (MM)",33%
same,growth inhibition,[2],< 0%
same,growth inhibition,"5 µM, minimal medium (MM)",< 0%
Clc1ccc(-n2cc(COc3ccnc4ccccc34)nn2)cc1,growth inhibition,[1],4.03%
same,growth inhibition,"1 µM, minimal medium (MM)",< 0%
same,growth inhibition,[2],32.4%
same,growth inhibition,"5 µM, minimal medium (MM)",16%
FC(F)(F)c1cnc(Sc2nnc(-c3ccncc3)o2)c(Cl)c1,growth inhibition,[1],53%
same,growth inhibition,"1 µM, minimal medium (MM)",61.3%
same,growth inhibition,[2],64%
same,growth inhibition,"5 µM, minimal medium (MM)",< 0%
CCOc1ccc(-c2nc(NC(=O)CS(=O)(=O)c3ccccc3)sc2C)cc1,growth inhibition,[1],96.4%
same,growth inhibition,"1 µM, minimal medium (MM)",95.3%
same,growth inhibition,[2],95.3%
same,growth inhibition,"5 µM, minimal medium (MM)",92.6%
COC(=O)c1c(NC(=O)c2cc3ccccc3oc2=O)sc2c1CCN(Cc1ccccc1)C2,growth inhibition,[1],< 0%
same,growth inhibition,"1 µM, minimal medium (MM)",8.51%
same,growth inhibition,[2],5.7%
same,growth inhibition,"5 µM, minimal medium (MM)",1.3%
O=C(Nc1cccc(-c2ccc(NCCCN3CCCC3)nc2)c1)c1ccccc1,growth inhibition,[1],96.3%
same,growth inhibition,"1 µM, minimal medium (MM)",> 100%
same,growth inhibition,[2],63.2%
same,growth inhibition,"5 µM, minimal medium (MM)",81.1%
O=C(NC1CC1)c1ccc(N2CCC(Cc3ccccc3)CC2)nc1,growth inhibition,[1],95.5%
same,growth inhibition,"1 µM, minimal medium (MM)",91.8%
same,growth inhibition,[2],95.7%
same,growth inhibition,"5 µM, minimal medium (MM)",92.1%
CCOc1ccccc1NC(C)C(=O)Nc1cc(C(F)(F)F)ccc1N1CCOCC1 (configuration not stated),growth inhibition,[1],76%
same,growth inhibition,"1 µM, minimal medium (MM)",64.5%
same,growth inhibition,[2],91.6%
same,growth inhibition,"5 µM, minimal medium (MM)",96.1%
COc1cccc(OC)c1C(=O)Nc1ccc(Cl)c(-c2nc3ccccc3s2)c1,growth inhibition,[1],20.8%
same,growth inhibition,"1 µM, minimal medium (MM)",< 0%
same,growth inhibition,[2],22.9%
same,growth inhibition,"5 µM, minimal medium (MM)",29.8%
CC(C)(C)OC(=O)N1CCC(Cn2nc(-c3cnc4ccccc4c3)c3c(N)ncnc32)CC1,growth inhibition,[1],> 100%
same,growth inhibition,"1 µM, minimal medium (MM)",< 0%
same,growth inhibition,[2],64.1%
same,growth inhibition,"5 µM, minimal medium (MM)",52.3%
FC(F)(F)c1nnc2ccc(Cl)nn12,growth inhibition,[1],8.81%
same,growth inhibition,"1 µM, minimal medium (MM)",7.29%
same,growth inhibition,[2],< 0%
same,growth inhibition,"5 µM, minimal medium (MM)",8.78%
